About 79,000 compounds went through this panel and 15% of them were active in at least one assay; those are over-represented in the sample as a whole. Unmarked numbers belong to inactive results. Calls of active or inactive are those of the source. No stated cut-off is given here; in the data, active means growth inhibition above about 70%; inactive means the rest.

From PubChem BioAssay (NCI) come the findings set out here.

Assay [1] is described as follows: NCI Yeast Anticancer Drug Screen. Data for the rad50 strain (AID 155).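 Further: 0% = growth of vehicle-only cultures of the same strain.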 As to conditions: S. cerevisiae rad50 strain growth inhibition, stronger effect = higher value. The essentials:
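A DNA repair-deficient yeast mutant serves as the test organism; compound-induced growth inhibition is calculated against vehicle-treated cells.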

Assay [2] can be described thus: NCI Yeast Anticancer Drug Screen. Data for the mec2-1 strain (AID 157). The following applies: S. cerevisiae mec2-1 strain, stronger effect = higher value. The essentials: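 Yeast mec2-1 mutant treated with compound. Readout: growth inhibition vs vehicle controls.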
Assay [3] in a line: NCI Yeast Anticancer Drug Screen. Data for the sgs1 mgt1 strain (AID 161).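 Further: 0% = growth of cultures given vehicle only.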 The following applies: S. cerevisiae sgs1 mgt1 strain, stronger effect = higher value. An outline of the steps:
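Inhibition of yeast growth, normalised to vehicle-treated controls, is reported for a strain bearing genetic alterations in DNA damage repair.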

Assay [4] is described as follows: NCI Yeast Anticancer Drug Screen. Data for the cln2 rad14 strain (AID 165).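 Further: 0% = growth equal to vehicle treated cultures.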 The following applies: S. cerevisiae cln2 rad14 strain, stronger effect = higher value. An outline of the steps:
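cln2 rad14 yeast strain; compound exposure; growth inhibition read vs vehicle controls.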

A short description of assay [5]: NCI Yeast Anticancer Drug Screen. Data for the bub3 strain (AID 167). The following applies: S. cerevisiae bub3 mutant strain, stronger effect = higher value. An outline of the steps:
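Inhibition values come from growth of compound-treated mutant yeast normalised to vehicle-treated controls.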

Assay [6] is described as follows: NCI Yeast Anticancer Drug Screen. Data for the mlh1 rad18 strain (AID 175). As to conditions: S. cerevisiae mlh1 rad18 strain growth inhibition, stronger effect = higher value. An outline of the steps:
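Yeast w/ defined DNA-repair lesions; compound exposure; growth vs vehicle controls → % inhibition.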

[7] abbreviates: at 5.0 µM (retest, dose inferred, filed as 0.5).
Where [8] appears, read: at 50.0 µM (retest, dose inferred, filed as 5.0).

Turning to `c1ccc2c(CCc3ccncc3)cccc2c1`, the growth inhibition in assay [1] (setting [7]) is 4%; in assay [1] (setting [8]), 74% (active); in assay [1] (at 50.0 µM) it was 95.4% (active); in assay [2] (setting [7]), 2%; in assay [2] (setting [8]) it was 60%; in assay [2] (at 50.0 µM) it was 95.5% (active). Also, the growth inhibition in assay [3] (setting [7]) is 1%; in assay [3] (setting [8]), 60%; in assay [3] (at 50.0 µM) it was 96% (active); in assay [4] (setting [7]), 3%; in assay [4] (setting [8]), 53%; in assay [4] (at 50.0 µM), 88.5% (active). Also, the growth inhibition in assay [5] (setting [7]) was 10%; in assay [5] (setting [8]), 81% (active); in assay [5] (at 50.0 µM), 94.1% (active); in assay [6] (setting [7]), 0%; in assay [6] (setting [8]) it was 71% (active); in assay [6] (at 50.0 µM), 92.5% (active).
As to `CCCCCCCCCCCC(=O)NC(CCC(=O)O)C(=O)O` (stereo not given), the growth inhibition in assay [1] (setting [7]) is 4%; in assay [1] (setting [8]), -2%; in assay [1] (at 50.0 µM), -6.05%; in assay [2] (setting [7]), -19%; in assay [2] (setting [8]) it was -12%; in assay [2] (at 50.0 µM), -8%. In addition, the growth inhibition was -3% in assay [3] (setting [7]); -1% in assay [3] (setting [8]); 5.95% in assay [3] (at 50.0 µM); -5% in assay [4] (setting [7]); -9% in assay [4] (setting [8]); 49.4% in assay [4] (at 50.0 µM). Further, the growth inhibition in assay [5] (setting [7]) is -7%; in assay [5] (setting [8]), 0%; in assay [5] (at 50.0 µM), -2.15%; in assay [6] (setting [7]) it was -18%; in assay [6] (setting [8]) it was -8%; in assay [6] (at 50.0 µM) it was 5.1%.
With `O=C(CCN1CCN(c2cccc(Cl)c2)CC1)N1CCc2c([nH]c3ccccc23)C1c1cccnc1` (stereo not given), the growth inhibition in assay [1] (setting [7]) is 17%; in assay [1] (setting [8]), 17%; in assay [1] (at 50.0 µM) it was 90.4% (active); in assay [2] (setting [7]) it was 10%; in assay [2] (setting [8]), 10%; in assay [2] (at 50.0 µM) it was 92% (active). Also, the growth inhibition in assay [3] (setting [7]) was 8%; in assay [3] (setting [8]), 8%; in assay [3] (at 50.0 µM), 90.4% (active); in assay [4] (setting [7]), 9%; in assay [4] (setting [8]), 9%; in assay [4] (at 50.0 µM), 92% (active). Moreover, the growth inhibition in assay [5] (setting [7]) is 8%; in assay [5] (setting [8]), 8%; in assay [5] (at 50.0 µM) it was 91.3% (active); in assay [6] (setting [7]) it was 23%; in assay [6] (setting [8]), 23%; in assay [6] (at 50.0 µM), 89.7% (active).
Regarding `C/C(=N\NC(=S)N1CCN(C2CCCCC2)CC1)c1ccccn1`, the growth inhibition was -3% in assay [1] (setting [7]); 64% in assay [1] (setting [8]); 99% (active) in assay [1] (at 50.0 µM); -14% in assay [2] (setting [7]); 76% (active) in assay [2] (setting [8]); 98.7% (active) in assay [2] (at 50.0 µM). The growth inhibition is -4% in assay [3] (setting [7]); 98% (active) in assay [3] (setting [8]); 98.5% (active) in assay [3] (at 50.0 µM); 12% in assay [4] (setting [7]); 59% in assay [4] (setting [8]); 97.1% (active) in assay [4] (at 50.0 µM). Further, the growth inhibition in assay [5] (setting [7]) was -16%; in assay [5] (setting [8]), 51%; in assay [5] (at 50.0 µM), 96.6% (active); in assay [6] (setting [7]) it was 15%; in assay [6] (setting [8]) it was 85% (active); in assay [6] (at 50.0 µM), 95.7% (active).
With `COc1ccc(I)c(C=NC2CCCCC2)c1C`, the growth inhibition was 41% in assay [1] (setting [7]); 94% (active) in assay [1] (setting [8]); 97.2% (active) in assay [1] (at 50.0 µM); 16% in assay [2] (setting [7]); 82% (active) in assay [2] (setting [8]); 91.5% (active) in assay [2] (at 50.0 µM). For the same compound, the growth inhibition in assay [3] (setting [7]) was 41%; in assay [3] (setting [8]) it was 92% (active); in assay [3] (at 50.0 µM), 99% (active); in assay [4] (setting [7]) it was 1%; in assay [4] (setting [8]) it was 88% (active); in assay [4] (at 50.0 µM) it was 41.8%. Also, the growth inhibition in assay [5] (setting [7]) was 35%; in assay [5] (setting [8]), 94% (active); in assay [5] (at 50.0 µM) it was 89.4% (active); in assay [6] (setting [7]), 27%; in assay [6] (setting [8]) it was 93% (active); in assay [6] (at 50.0 µM) it was 94.7% (active).
As to `Nc1nc(SCc2ccccc2)c2ncn(CCCl)c2n1`, the growth inhibition in assay [1] (setting [7]) is -3%; in assay [1] (setting [8]), 0%; in assay [1] (at 50.0 µM), 1.4%; in assay [2] (setting [7]), -4%; in assay [2] (setting [8]), 2%; in assay [2] (at 50.0 µM), 15.3%. The growth inhibition in assay [3] (setting [7]) was -9%; in assay [3] (setting [8]) it was 1%; in assay [3] (at 50.0 µM) it was 17.6%; in assay [4] (setting [7]), -4%; in assay [4] (setting [8]), -1%; in assay [4] (at 50.0 µM), 70.3% (active). Also, the growth inhibition was -2% in assay [5] (setting [7]); -7% in assay [5] (setting [8]); -2.15% in assay [5] (at 50.0 µM); -2% in assay [6] (setting [7]); 3% in assay [6] (setting [8]); 20.9% in assay [6] (at 50.0 µM).
Take `Cc1ccccc1C(=N)c1ccccc1Cc1cccc2ccccc12`: the growth inhibition was 9% in assay [1] (setting [7]); 93% (active) in assay [1] (setting [8]); 92.5% (active) in assay [1] (at 50.0 µM); -10% in assay [2] (setting [7]); 91% (active) in assay [2] (setting [8]); 88.5% (active) in assay [2] (at 50.0 µM). In addition, the growth inhibition is -1% in assay [3] (setting [7]); 92% (active) in assay [3] (setting [8]); 93.2% (active) in assay [3] (at 50.0 µM); -11% in assay [4] (setting [7]); 87% (active) in assay [4] (setting [8]); 78.9% (active) in assay [4] (at 50.0 µM). Further, the growth inhibition in assay [5] (setting [7]) was -9%; in assay [5] (setting [8]) it was 93% (active); in assay [5] (at 50.0 µM), 88.4% (active); in assay [6] (setting [7]), 0%; in assay [6] (setting [8]) it was 91% (active); in assay [6] (at 50.0 µM), 91.2% (active).
For `Nc1ncnc2nc(SCCO)[nH]c12`, the growth inhibition in assay [1] (setting [7]) is -1%; in assay [1] (setting [8]), -2%; in assay [1] (at 50.0 µM) it was 9.4%; in assay [2] (setting [7]), 4%; in assay [2] (setting [8]), 0%; in assay [2] (at 50.0 µM), -4.9%. The growth inhibition in assay [3] (setting [7]) was -1%; in assay [3] (setting [8]), -4%; in assay [3] (at 50.0 µM) it was 12.9%; in assay [4] (setting [7]), 0%; in assay [4] (setting [8]), -5%; in assay [4] (at 50.0 µM), 31.4%. For the same compound, the growth inhibition is 3% in assay [5] (setting [7]); -2% in assay [5] (setting [8]); 9.15% in assay [5] (at 50.0 µM); -2% in assay [6] (setting [7]); -3% in assay [6] (setting [8]); 39.1% in assay [6] (at 50.0 µM).
Turning to `Cc1ccc2c(c1)C(O)(c1ccccc1)C(c1ccccc1)C(c1ccccc1)O2` (stereo not given), the growth inhibition in assay [1] (setting [7]) is 78% (active); in assay [1] (setting [8]), 83% (active); in assay [1] (at 50.0 µM) it was 93.9% (active); in assay [2] (setting [7]) it was 56%; in assay [2] (setting [8]), 92% (active); in assay [2] (at 50.0 µM), 94.3% (active). For the same compound, the growth inhibition was 69% in assay [3] (setting [7]); 87% (active) in assay [3] (setting [8]); 93.7% (active) in assay [3] (at 50.0 µM); 59% in assay [4] (setting [7]); 62% in assay [4] (setting [8]); 90.4% (active) in assay [4] (at 50.0 µM). Moreover, the growth inhibition is 87% (active) in assay [5] (setting [7]); 91% (active) in assay [5] (setting [8]); 89.5% (active) in assay [5] (at 50.0 µM); 66% in assay [6] (setting [7]); 88% (active) in assay [6] (setting [8]); 93.6% (active) in assay [6] (at 50.0 µM).
Turning to `Cc1cc(Br)cc(C)c1NC(=O)C(=O)C(C(=O)c1ccc2ccccc2c1)C1OC(=O)c2ccccc21` (stereo not given), the growth inhibition in assay [1] (setting [7]) is 4%; in assay [1] (setting [8]) it was 38%; in assay [1] (at 50.0 µM), 12.5%; in assay [2] (setting [7]) it was 4%; in assay [2] (setting [8]) it was 19%; in assay [2] (at 50.0 µM), 14.3%. The growth inhibition in assay [3] (setting [7]) is 10%; in assay [3] (setting [8]) it was 11%; in assay [3] (at 50.0 µM) it was 27.7%; in assay [4] (setting [7]) it was 1%; in assay [4] (setting [8]), -14%; in assay [4] (at 50.0 µM) it was 70% (active). Moreover, the growth inhibition in assay [5] (setting [7]) was 5%; in assay [5] (setting [8]) it was 23%; in assay [5] (at 50.0 µM), 31.5%; in assay [6] (setting [7]), 4%; in assay [6] (setting [8]), 19%; in assay [6] (at 50.0 µM), 31.8%.
